In ChEMBL document CHEMBL3988442, “University of Dundee, Small-Polar-MMV Screening Library” (2021):

molecular target: T1, Aspartate--tRNA(Asp/Asn) ligase (Mycobacterium tuberculosis (strain ATCC 25618 / H37Rv)) (UniProt P9WFW3); experiment: Assay for Asp RNA synthetase-1 from Mycobacterium tuberculosis; type: functional; set-up: scale not given: in the data most compounds retested in dose-response had high values; conditions: 30 µM
T1 sequence (whole entry): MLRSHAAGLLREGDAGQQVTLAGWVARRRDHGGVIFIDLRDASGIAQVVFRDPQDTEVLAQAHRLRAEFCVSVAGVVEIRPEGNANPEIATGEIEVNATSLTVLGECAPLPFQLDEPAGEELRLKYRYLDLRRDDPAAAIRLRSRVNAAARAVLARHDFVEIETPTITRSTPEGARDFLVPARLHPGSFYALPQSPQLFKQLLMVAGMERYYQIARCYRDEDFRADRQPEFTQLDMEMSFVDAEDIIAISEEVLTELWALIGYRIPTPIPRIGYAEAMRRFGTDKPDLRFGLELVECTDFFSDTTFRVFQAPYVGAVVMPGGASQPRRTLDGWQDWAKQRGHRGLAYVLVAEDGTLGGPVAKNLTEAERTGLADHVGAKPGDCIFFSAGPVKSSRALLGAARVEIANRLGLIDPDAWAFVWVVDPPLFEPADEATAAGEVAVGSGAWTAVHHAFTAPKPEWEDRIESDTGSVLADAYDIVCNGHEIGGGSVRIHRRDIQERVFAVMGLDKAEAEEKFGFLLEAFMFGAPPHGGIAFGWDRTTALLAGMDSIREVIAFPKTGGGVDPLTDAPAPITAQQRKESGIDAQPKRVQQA

Compound | Percent Effect [%]
O=C(c1ccc[nH]1)N1CCCC2(CCN(c3ccsc3)C2=O)C1 (stereo not given) | 3.37
CC(=O)NCCNC(=O)c1cnc(-c2ccccc2)nc1 | 4.64
NC(=O)CN1CCC(NC(=O)Nc2nccs2)CC1 | -4.06
CC(=O)N(Cc1noc(C)n1)C1CCN(CCOc2ccccc2)C1 (stereo not given) | 2.87
COC(=O)c1cccc(C(=O)N2CCN(c3cccc(C)c3C)CC2)n1 | -1.18
COCC1CN(Cc2cc(C)on2)Cc2cn(C)nc21 (stereo not given) | 1.83
Cc1nc(C2CCCN(C(=O)Cn3ccccc3=O)C2)no1 (stereo not given) | -1.54
Cn1cnnc1C1CCCN(C(=O)NCCc2ccccc2F)C1 (stereo not given) | -6.03
Cc1noc2nc(C3CCN(Cc4ccncc4)CC3)cc(C(F)F)c12 | 5.43
Cc1nc(CN2CCOCC3(CCN(c4cccnc4)CC3)C2)cs1 | 1.87
CSCCCNC(=O)Nc1cccc(-c2nccn2C)c1 | -3.93
O=C(NC[C@]12COC[C@H]1CN(Cc1nccs1)C2)c1ccccc1 | -2.56
CCc1nccn1C1CCCN(C(=O)c2ccc3c(c2)OCO3)C1 (stereo not given) | -0.182
O=C(CN1CCC(c2cccc(F)c2)C1)NCc1ccco1 (stereo not given) | -0.144
Cc1cccc(CN2CCc3nnc(CN4CCCC4=O)n3CC2)n1 | -2.89
CCC(OC)C(=O)N1CCc2nc(NC)nc(C(=O)N3CCCC3)c2C1 (stereo not given) | 1.34
Cc1ccc(-c2nc(CN3CCn4c(nnc4C4CC4)C3)cs2)o1 | -4.03
O=C(NCC1CCOCC1)[C@H]1C[C@@H]2CCN(Cc3ccncc3)C[C@@H]2O1 | 2.48
CCc1cnc(CN(C(C)=O)C2CCN(CCS(C)(=O)=O)C2)o1 (stereo not given) | -3.9
CC(=O)Nc1nc(CN2CCCCC2Cn2cccn2)cs1 (stereo not given) | 8.39

Compound | Percent Effect [%]
CN(Cc1ncc[nH]1)S(=O)(=O)c1cccc(C(=O)N2CCOCC2)c1 | 8.16
COc1ccc(F)cc1C(C)NC(=O)c1nnc(C)s1 (stereo not given) | 1.79
Cc1ccc(S(=O)(=O)NC2CNC(=O)C2)cc1C (stereo not given) | -1.98
COCC(=O)N1CCCC1c1cc(Nc2nnc(C)s2)nc(C)n1 (stereo not given) | -3.43
Cc1cc(CNC(=O)NC(C)c2ccncc2)no1 (stereo not given) | 7.94
CN(CC1CC1)c1ccc2ccc(C(=O)NCCN3CCOCC3)cn12 | -0.228
Cc1nc(C(=O)N2CCC(Cc3cnc4[nH]ccc4c3)C2)co1 (stereo not given) | 1.31
NC(=O)c1csc(C(=O)N2CCCCC2Cn2cccn2)c1 (stereo not given) | -1.92
COc1ccc(NC(=O)N2CCN(c3ncccn3)CC2)cn1 | -4.63
CN1CC(=O)N(c2ccccc2)CC12CCN(CC1CC1)C2 (stereo not given) | 3.68
CN1C(=O)C(c2cccnc2)CC12CCN(C(=O)c1cccn1C)CC2 (stereo not given) | 0.99
Cc1nc(C)n(C2CCCN(C(=O)c3sccc3C3CC3)C2)n1 (stereo not given) | -3.11
O=S1(=O)COCCN1Cc1cccc(Cl)c1 | -0.479
Cn1cc(CNCCn2cccn2)c(-c2cccnc2)n1 | 1.65
Cc1ccc(-c2csc(N)c2C#N)cc1 | -4.7
O=C(Cc1ccsc1)NCC1OCCc2cn(CC3CC3)nc21 (stereo not given) | 1.47
O=C1N(CC2CC2)CCC12CCN(c1ncccn1)CC2 | 3.3
O=C(c1cccnc1N1CCOCC1)N1CCCC(n2ccnc2)C1 (stereo not given) | -4.5
NS(=O)(=O)N1CCc2ccc(NC(=O)Cc3ccc(F)cc3)cc21 | -5.84
CN(C)C(=O)N1CCN(C(=O)C(c2ccccc2F)N(C)C)CC1 (stereo not given) | 0.752
